Screening results from PubChem BioAssay.
Sampled rows, rich in hits. Any-hit rate of the full collection: about 3.3%.
Tau fluor counter: counter-screen for tau fibril formation inhibitors; tau K18 P301L Alexa594 fluorescence, heparin fibrillization; Potency, µM (highest dose often 57.7 µM), inactives show at the top dose activity change, negative = decrease; 280,000 compounds, 0.93% hits; also: nearly all actives have a fitted effect of over 55% in size
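Human K18 P301L tau (15 uM unlabeled plus 0.24 uM Alexa 594-labeled, final) in 100 mM sodium acetate pH 7 was mixed with compound and 20 uM heparin and incubated 6 hr at 37 C.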
NPSR antag: blocks cAMP signaling of the human neuropeptide S receptor | 220,000 compounds, 1% hits | AID 1461 | CHO-NPSR cells, cAMP TR-FRET, antagonist mode | Q6W5P4 | Potency, µM (titrated, usually from 38.3 µM), for the others: at the top dose activity change, negative = inhibition, most hits filed as inhibitors; also: nearly all actives have a fitted effect of over 50% in size
Target sequence (Q6W5P4 whole entry, looked up): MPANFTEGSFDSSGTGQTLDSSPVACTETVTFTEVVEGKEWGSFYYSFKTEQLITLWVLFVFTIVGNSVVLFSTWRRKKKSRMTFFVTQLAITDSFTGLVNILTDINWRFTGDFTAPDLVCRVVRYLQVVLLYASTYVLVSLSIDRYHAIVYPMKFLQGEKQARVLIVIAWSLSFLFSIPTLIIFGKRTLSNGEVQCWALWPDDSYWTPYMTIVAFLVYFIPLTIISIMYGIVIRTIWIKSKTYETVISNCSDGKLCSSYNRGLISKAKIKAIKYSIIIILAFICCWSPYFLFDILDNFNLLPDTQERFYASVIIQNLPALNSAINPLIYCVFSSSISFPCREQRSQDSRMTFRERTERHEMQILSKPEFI
Tau fibril FP: tau fibrillization inhibition (FP); P10636; AID 1468; 280,000 compounds, 0.39% hits; K18 P301L tau heparin fibrillization, Alexa594 FP, 6 h; Potency, µM (top dose mostly 57.7 µM), without a hit: at the highest dose activity, negative = inhibition, hits mostly inhibitors; also: nearly all actives have a fitted effect of over 55% in size
Target sequence (P10636 561-689 P618L limits assumed): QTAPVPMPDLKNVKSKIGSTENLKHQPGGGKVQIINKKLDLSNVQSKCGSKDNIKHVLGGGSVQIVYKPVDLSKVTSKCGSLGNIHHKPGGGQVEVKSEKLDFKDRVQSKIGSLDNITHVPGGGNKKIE
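Human K18 P301L fragment (15 uM unlabeled plus 0.24 uM Alexa 594-labeled) in 100 mM sodium acetate pH 7 with compound, aggregation induced by 20 uM heparin for 6 hr at 37 C. ThT (30 uM) added for 1 hr, then Alexa 594 FP read.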
KinaseGlo FLuc: counter-screen: inhibitors of Kinase-Glo firefly luciferase. Kinase-Glo luciferase, ATP luminescence, 8 min. Potency, µM (doses to about 38.3 µM), for inactives: at the top dose activity change, negative = inhibition, usual class: inhibitors. 200,000 compounds, 0.28% hits. AID 1379; also: nearly all actives have a fitted effect of over 60% in size
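Compound is pinned into ATP-containing buffer (10 uM ATP, imidazole pH 7.2, 7 mM MgCl2). Kinase-Glo luciferase reagent is then added. Light output is recorded following an 8-min room-temperature incubation.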
Tau fibril ThT: inhibitors of human tau fibril formation, thioflavin T binding; P10636; recombinant tau K18 P301L (four-repeat tau fragment), heparin-induced fibrillization, ThT fluorescence; Potency, µM (doses to about 57.4 µM), for the others: at the highest dose activity, negative = inhibition, actives largely listed as inhibitors; 270,000 compounds, 2.1% hits; also: nearly all actives have a fitted effect of over 55% in size
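Heparin-induced fibrillization of the P301L-mutant K18 repeat-domain fragment of human tau was followed by ThT binding in quantitative high-throughput format.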
* hit, by the source's call; ? = inconclusive; nt = no result given; [ ] = dose if it differs, or a comment. Calls follow the shape of the dose curve; as a rule, active = well fitted curve in the direction sought with a large enough effect; inconclusive = small, poorly fitted or top-dose-only effect, or another doubt; inactive = no such curve, though single readings can be large; an effect the other way counts as inactive or inconclusive. % is scaled to controls: 0 for no effect and ±100 for the full control effect; potency is read from the fitted curve at half-maximal effect.

SMILES | Tau fluor counter | NPSR antag | Tau fibril FP | KinaseGlo FLuc | Tau fibril ThT
COc1ccc2[nH]cc(CCNc3nc(-c4ccc(C(=O)N(C)C)cc4)nc4ccccc34)c2c1 | 15.8µM*[quencher] | nt | 3.0% | -15.4% | ?
CCn1c(CN2CCC(C)CC2)nc2cc(NC(=O)COc3ccc(Cl)c(C)c3)ccc21 | -3.1% | nt | -7.3% | nt | 0.5%
O=C(Cn1c(=O)n(Cc2nc(-c3ccccc3)no2)c(=O)c2cc3c(cc21)OCO3)Nc1cccc(C(F)(F)F)c1 | -9.4% | nt | 10µM* | nt | ?
CC1=NN(c2ccc([N+](=O)[O-])cc2)C(=O)/C1=C\N(C)C | -23.9% | 16.9% | 0.8% | 12.6µM* | 12.6µM*
O=C(Cc1ccc(Cl)cc1)NCc1ccccc1Cl | -7.6% | -2.7% | -5.2% | -1.8% | -3.6%
COc1ccc(/C=C/C(=O)c2ccc(O)cc2O)cc1 | ? | nt | -15.2% | -9.7% | 11.2µM*
CS(=O)(=O)C1=NSC2=NC(=O)/C(=C\c3ccc(-c4ccccc4)o3)C(=N)N21 | -4.1% | -27.6% | 12.0% | 2.4% | ?
CCn1c2ccccc2c2cc(NC(=O)c3ccc(Br)o3)ccc21 | ? | -10.4%[46.1 µM] | ? | -2.2% | 12.6µM*
O=C(Cn1c(=O)n(CC2CCCO2)c(=O)c2ccccc21)Nc1ccc(F)cc1F (stereo unspecified) | -5.4% | nt | 1.2% | nt | -2.1%
CC(C)(C)OC(=O)N1CCC(c2c(C(=O)NCCN3CCCC3)cnn2-c2ccc(Cl)cc2)CC1 | -1.5% | nt | 3.4% | nt | 2.1%
CC(=O)c1ccc(NC(=O)c2cc3sccc3n2Cc2ccc(Cl)cc2)cc1 | ? | nt | 10µM* | nt | -14.7%
O=C(c1ccccc1F)N1CCN(c2ccc([N+](=O)[O-])cc2-n2cccc2)CC1 | -12.9% | -57.7% | 8.6% | nt | nt
Cc1cc(NS(=O)(=O)c2ccc(Nc3nc(-c4sc(NC(=O)c5ccccc5)nc4C)cs3)cc2)no1 | 15.8µM*[quencher] | -19.9%[46.1 µM] | 10.6% | -3.3% | 20µM*
Cc1cccc(OCC(=O)N=Nc2c(O)[nH]c3ccc([N+](=O)[O-])cc23)c1 | ? | 27.0% | -7.2% | nt | 3.98µM*
O=C(NCC1CC1)c1ccc(Nc2nc3ccc(Br)cc3[nH]2)cc1 | 12.6µM*[quencher] | -18.0%[46.1 µM] | ? | -6.0% | ?
CCc1nnc(NC(=O)CSc2nccn2Cc2ccc(F)cc2)s1 | -9.5% | nt | -3.2% | nt | -4.9%
Cc1cccc(NS(=O)(=O)c2cc(NC(=O)CC(=O)c3ccc([N+](=O)[O-])cc3)ccc2C)c1 | 7.94µM*[quencher] | -19.1% | -6.1% | 3.5% | ?
Cn1cccc1/C=N/NC(=O)c1sc2ccccc2c1Cl | ? | -21.3%[46.1 µM] | 10.0% | -4.4% | ?
COc1ccc2[nH]cc(CCNc3nc(-c4ccoc4)nc4ccccc34)c2c1 | 31.6µM*[quencher] | nt | ? | 1.4% | ?
CCOC(=O)C(C(=O)OCC)c1cc(Br)c2noc3c2c1C(=O)c1ccccc1-3 | 2.51µM*[quencher] | 3.98µM* | 2.24µM* | -10.6% | 1.12µM*
CC1CN(c2nc3ccccn3c(=O)c2C=O)CC(C)O1 (stereo unspecified) | 1.8% | 3.8% | -3.4% | -4.5% | 3.7%
O=C(N/N=C/c1ccccn1)c1sc2ccccc2c1Cl | ? | 55.7% | -7.5% | nt | ?
COC(=O)C1=C(C(=O)OC)SC2(S1)C(C(=O)OC)=C(C(=O)OC)SC1=C2c2cccc(C)c2NC1(C)C | ? | -30.0%[46.1 µM] | ? | 0.4% | 14.1µM*
CCn1nc(-c2ccccc2)c(-c2ccccc2)c(C(=O)OCCOC)c1=O | 3.7% | nt | -5.1% | nt | 2.9%
CCCCN(CCCNC(=O)c1cc(Nc2ccc(OC)cc2OC)nc2ccccc12)Cc1ccccc1 | 10µM*[quencher] | nt | 14.7% | nt | ?
O=C(Nc1ccc(Oc2ccccc2)cc1)c1ccc(F)c(S(=O)(=O)N2CCN(c3ccccc3F)CC2)c1 | -2.8% | nt | ? | nt | 18.9%
CCOC(=O)/C=C/C(=O)Nc1ccccc1-c1ccccc1NC(=O)/C=C/C(=O)OCC | -10.6% | -40.2% | ? | 0.0% | 20µM*
Oc1ccccc1NCC(O)Cn1ccc2ccccc21 (stereo unspecified) | 20µM*[quencher] | 7.5%[46.1 µM] | 1.5% | nt | 14.1µM*
Cc1ccc(NCN2C(=O)C3C4C=CC(C4)C3C2=O)cc1 (stereo unspecified) | -1.6% | 9.5%[46.1 µM] | -1.7% | 3.2% | -3.0%
